The source of these data is PubChem BioAssay (NCATS).

Values joined by “and” are separate entries in the source; they are usually repeats but may differ in a detail not shown here. Equal values may be shown once. Records with an inconclusive call do not appear. More than one record can exist for a structure, and the calls need not agree. Active and inactive are the calls of the source. Unless noted, calls follow the shape of the full dose curve.

Test [1] deals with Voltage-gated inwardly rectifying potassium channel KCNH2 (Homo sapiens) (UniProt Q12809). In words: qHTS Assay for Small Molecule Inhibitors of the Human hERG Channel Activity (AID 588834; active = well fitted curve in the direction sought with a large enough effect; an effect the other way counts as inactive or inconclusive;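 also: lower thallium flux fluorescence means stronger hERG block; nearly all actives have a fitted effect of over 50% in size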; also: potency is read from the fitted curve at half-maximal effect). The gist of the method:
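Thallium-flux (FluxOR) read-out on FDSS: fluorescence read 10 s before and 2 min after stimulation buffer. hERG-BacMam-transduced U2OS cells, compound exposure about 10 min. AC50 by standard Hill equation.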
A general note: qHTS replaces the single test concentration by a dilution series.

Test [2] has as its target Peroxisome proliferator-activated receptor gamma (Homo sapiens) (UniProt P37231). In words: qHTS assay for small molecule agonists of peroxisome proliferator-activated receptor gamma signaling (AID 588536; active = well fitted curve in the direction sought with a large enough effect in the signal ratio, with a control signal flat, not every such curve was filed as active; the % refers to the signal ratio;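 also: 0% = DMSO basal wells and 100% = rosiglitazone at 2 µM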). The gist of the method: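 Cells were plated and held 6–6.5 h at 37 C, then compounds were added as a titration series. After a further 16 h, CCF4 dye was loaded for 2 h at room temperature and emission at 460/530 nm recorded.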

Test [3] addresses Vitamin D3 receptor (Homo sapiens) (UniProt P11473). The test is described as follows: qHTS assay for small molecule agonists of vitamin D receptor signaling (AID 588543).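 Also: 0% = DMSO basal and 100% = reference agonist control.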 The gist of the method:
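β-lactamase reporter, VDR-UAS-bla HEK293T, agonist mode. Cells plated 5 h at 37 °C, compound titration 16 h at 37 °C, CCF4 dye 2 h RT, ratio 460/530 nm. Hill fit → EC50, efficacy vs 50 nM 1α,25-(OH)2D3.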

A short description of test [4]: qHTS assay for small molecule agonists of retinoid X receptor alpha signaling (AID 588544). The conditions noted are these: HEK293T RXRa-UAS-bla, beta-lactamase reporter, 18 h; 530 nm emission.
Test [5] concerns the target Retinoic acid receptor RXR-alpha (Homo sapiens) (UniProt P19793). The test is described as above.
Test [6] can be described thus: qHTS assay for small molecule antagonists of retinoid X receptor alpha signaling (AID 588546; active = well fitted inhibition curve with a large enough effect in the signal ratio, with a control signal flat, not every such curve was filed as active; the % refers to the signal ratio; also: potency is read from the fitted curve at half-maximal effect;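 as to max response: cells stimulated with 9-cis-retinoic acid as agonist; % is scaled to controls: 0 for no effect and ±100 for the full control effect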). The conditions noted are these: HEK293T RXRa-UAS-bla, beta-lactamase ratio, antagonist mode; measured here: W530 green channel, cytotoxicity proxy. The gist of the method: (§1)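 Beta-lactamase reporter inhibition, read as CCF4 fluorescence ratio (ex 405, em 460/530 nm) after 2 h at RT. HEK293T UAS-bla cells, 2500/well, were stimulated with 9-cis-RA at 500 or 100 nM final alongside test compound for 18 h at 37 C.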

Test [7] deals with Retinoic acid receptor RXR-alpha (Homo sapiens) (UniProt P19793). The test is described as above. The settings on record: HEK293T RXRa-UAS-bla, beta-lactamase ratio, antagonist mode. The gist of the method:
as §1

Test [8] deals with Luciferin 4-monooxygenase (Photinus pyralis) (UniProt P08659). The test is described as follows: Biochemical firefly luciferase enzyme assay for NPC (AID 624030; active = well fitted curve in the direction sought with a large enough effect; an effect the other way counts as inactive or inconclusive;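 also: purified P. pyralis luciferase at 10 nM with luciferin and ATP substrate; series mostly up to about 59 µM; 0% = DMSO and -100% = full luciferase inhibition by PTC124 control; nearly all actives have a fitted effect of over 70% in size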). The gist of the method:
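Purified P. pyralis luciferase at 10 nM in 50 mM Tris Acetate (final), luminescence read within 5 minutes of enzyme addition to compounds. Activity normalised to PTC124 versus DMSO; concentration-response curves classed by r2, magnitude and activity.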

Test [9] in a line: S16 Schwann cell viability assay (CellTiter-Glo assay) (AID 624031; active = well fitted curve in the direction sought with a large enough effect; an effect the other way counts as inactive or inconclusive;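 also: cellular ATP luminescence as a viability measure; series mostly up to about 58 µM; plate controls were DMSO-treated cells for no effect and cell-free wells for full effect; nearly all actives have a fitted effect of over 70% in size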). The gist of the method:
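Untransfected S16 rat Schwann cells; compound 24 h, 37 °C/5% CO2; CellTiter-Glo ATP luminescence. % activity vs no-cell wells and DMSO controls (0%); concentration-effect curves classed by r2, response magnitude, activity.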
For orientation: Cellular ATP, detected with luciferase, serves as a proxy for viable cell number.

The nature of test [10]: S16 Schwann cell PMP22 intronic element beta-lactamase assay (AID 624044).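 Also: 0% = DMSO and -100% = potassium clavulanate positive control; nearly all actives have a fitted effect of over 15% in size.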 In short, it runs like this: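 Beta-lactamase reporter under a PMP22 intronic regulatory element in stable S16 rat Schwann cells; 24 h compound exposure. 460 nm blue signal normalized between DMSO (0%) and potassium clavulanate, with 535 nm FRET tracking viability; curves classed by r2 and response.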

The nature of test [11]: qHTS assay for small molecule antagonists of peroxisome proliferator-activated receptor delta signaling (AID 588535; active = well fitted inhibition curve with a large enough effect in the signal ratio, with a control signal flat, not every such curve was filed as active; the % refers to the signal ratio;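 as to max response: cells co-treated with a PPAR-delta agonist as stimulator during compound exposure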). The conditions noted are these: HEK293T PPARd-UAS-bla, beta-lactamase FRET ratio, 18 h; 460 nm channel. In short, it runs like this:
(§2)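 Beta-lactamase reporter read-out (405 nm excitation, 460/530 nm emission) after CCF4 loading for 2 hrs at RT. HEK293T PPAR-delta-UAS-bla cells, 2% charcoal/dextran FBS, compounds for 18 hrs at 37 C. Hill fit gave IC50 and efficacy.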

Test [12] concerns the target Peroxisome proliferator-activated receptor delta (Homo sapiens) (UniProt Q03181). The description is as above. In short, it runs like this: as §2
Test [13] has as its target Vitamin D3 receptor (Homo sapiens) (UniProt P11473). In words: qHTS assay for small molecule antagonists of vitamin D receptor signaling (AID 588541). Also: potency is read from the fitted curve at half-maximal effect. In short, it runs like this: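 VDR-UAS-bla HEK293T cells in 2% charcoal-stripped FBS were stimulated with 1-alpha,25-dihydroxyvitamin D3 (3 nM final) plus compound for 16 h at 37 C. The beta-lactamase CCF4 readout was normalized to 50 nM agonist and DMSO, and Hill fits gave IC50.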

Test [14] has as its target Thyroid hormone receptor beta (Homo sapiens) (UniProt P10828). The test is described as follows: qHTS assay for small molecule agonists of thyroid hormone receptor beta signaling (AID 588545). In short, it runs like this:
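HEK 293 TR-UAS-bla; agonist mode; 18 hrs, 37 C; CCF4, ex 405/em 460 and 530 nm; norm. T3 10 nM = 100%, DMSO = 0%; Hill fit → EC50, efficacy.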

For test [15] the target is unchanged. In words: qHTS assay for small molecule antagonists of thyroid hormone receptor beta signaling (AID 588547; active = well fitted inhibition curve with a large enough effect in the signal ratio, with a control signal flat, not every such curve was filed as active; the % refers to the signal ratio;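 also: cells stimulated with 0.4 nM T3 agonist during compound exposure; series mostly up to about 77 µM; % is scaled to controls: 0 for no effect and ±100 for the full control effect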). The settings on record: TR-UAS-bla HEK293, beta-lactamase ratio, antagonist mode, 18 h. In short, it runs like this:
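TR-UAS-bla GripTite HEK293 cells in 2% charcoal/dextran FBS medium; compounds 0.59 nM to 92 uM with T3 at 0.4nM final, 18 h at 37 C. Beta-lactamase read by CCF4 fluorescence (460/530 nm); Hill fits gave IC50 and efficacy.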

Test [16] is described as follows: S16 Schwann cell PMP22 intronic element firefly luciferase assay (AID 624032; active = well fitted curve in the direction sought with a large enough effect; an effect the other way counts as inactive or inconclusive;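 also: series mostly up to about 58 µM; plate controls were DMSO for no effect and PTC124 positive control mean for full effect; nearly all actives have a fitted effect of over 30% in size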). The gist of the method: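 Rat S16 Schwann cells stably carrying firefly luciferase driven by a PMP22 intronic element, in 10% FBS, treated 24 h at 37 C. ONE-Glo luminescence normalized to PTC124 control and DMSO (0%); curves classed by r2, magnitude and activity.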

Sequence of Peroxisome proliferator-activated receptor gamma (Homo sapiens) (P37231 whole entry, looked up): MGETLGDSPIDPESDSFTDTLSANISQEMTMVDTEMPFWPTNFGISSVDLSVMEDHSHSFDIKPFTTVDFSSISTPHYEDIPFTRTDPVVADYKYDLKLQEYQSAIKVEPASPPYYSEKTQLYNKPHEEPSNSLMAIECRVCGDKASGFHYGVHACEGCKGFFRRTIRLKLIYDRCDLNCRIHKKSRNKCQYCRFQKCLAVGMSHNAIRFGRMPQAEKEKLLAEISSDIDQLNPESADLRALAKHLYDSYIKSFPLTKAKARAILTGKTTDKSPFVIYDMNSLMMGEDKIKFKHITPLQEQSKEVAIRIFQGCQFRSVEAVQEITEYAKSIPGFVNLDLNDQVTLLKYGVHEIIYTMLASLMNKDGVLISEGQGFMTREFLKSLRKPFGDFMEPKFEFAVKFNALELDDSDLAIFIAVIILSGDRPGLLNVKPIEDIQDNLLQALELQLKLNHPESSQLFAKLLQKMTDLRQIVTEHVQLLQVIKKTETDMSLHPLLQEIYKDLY
Sequence of Luciferin 4-monooxygenase (Photinus pyralis) (P08659 whole entry, looked up): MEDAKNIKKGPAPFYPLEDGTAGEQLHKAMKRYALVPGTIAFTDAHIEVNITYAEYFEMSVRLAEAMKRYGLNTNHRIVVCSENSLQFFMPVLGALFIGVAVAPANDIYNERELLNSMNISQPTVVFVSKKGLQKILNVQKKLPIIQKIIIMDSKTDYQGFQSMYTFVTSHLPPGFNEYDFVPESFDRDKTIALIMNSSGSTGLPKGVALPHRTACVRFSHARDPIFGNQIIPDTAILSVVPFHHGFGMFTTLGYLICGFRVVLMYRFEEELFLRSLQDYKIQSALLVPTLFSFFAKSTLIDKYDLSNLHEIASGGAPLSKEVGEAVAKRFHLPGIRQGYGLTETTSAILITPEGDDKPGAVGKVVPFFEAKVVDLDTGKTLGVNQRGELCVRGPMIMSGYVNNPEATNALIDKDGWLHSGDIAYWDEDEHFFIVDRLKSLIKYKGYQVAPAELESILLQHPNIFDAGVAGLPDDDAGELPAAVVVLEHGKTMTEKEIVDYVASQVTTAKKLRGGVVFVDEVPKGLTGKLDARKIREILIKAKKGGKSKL
Sequence of Retinoic acid receptor RXR-alpha (Homo sapiens) (P19793 whole entry, looked up): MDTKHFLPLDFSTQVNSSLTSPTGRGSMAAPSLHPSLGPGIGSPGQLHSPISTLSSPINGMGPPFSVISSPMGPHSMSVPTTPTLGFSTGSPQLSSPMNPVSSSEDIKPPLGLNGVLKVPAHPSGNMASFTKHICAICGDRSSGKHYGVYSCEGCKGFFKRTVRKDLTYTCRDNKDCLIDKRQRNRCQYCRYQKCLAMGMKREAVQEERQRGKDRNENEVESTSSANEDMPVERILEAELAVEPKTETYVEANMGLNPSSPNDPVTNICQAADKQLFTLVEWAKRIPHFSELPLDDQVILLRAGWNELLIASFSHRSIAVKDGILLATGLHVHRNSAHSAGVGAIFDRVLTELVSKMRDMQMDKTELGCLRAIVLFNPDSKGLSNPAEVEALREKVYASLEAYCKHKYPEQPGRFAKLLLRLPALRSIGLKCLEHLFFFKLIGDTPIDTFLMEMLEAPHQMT
Sequence of Thyroid hormone receptor beta (Homo sapiens) (P10828 whole entry, looked up): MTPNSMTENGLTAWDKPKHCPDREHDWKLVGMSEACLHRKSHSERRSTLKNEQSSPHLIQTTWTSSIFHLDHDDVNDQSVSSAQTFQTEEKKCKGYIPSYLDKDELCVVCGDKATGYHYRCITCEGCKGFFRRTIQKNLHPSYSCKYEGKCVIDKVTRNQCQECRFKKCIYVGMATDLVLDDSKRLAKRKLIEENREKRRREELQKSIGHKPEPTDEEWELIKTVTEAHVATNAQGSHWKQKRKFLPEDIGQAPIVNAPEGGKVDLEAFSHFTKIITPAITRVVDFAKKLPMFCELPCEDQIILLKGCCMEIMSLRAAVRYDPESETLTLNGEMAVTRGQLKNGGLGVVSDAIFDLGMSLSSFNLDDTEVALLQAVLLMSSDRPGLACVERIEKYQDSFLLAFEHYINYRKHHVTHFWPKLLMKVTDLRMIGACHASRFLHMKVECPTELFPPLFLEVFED
Sequence of Voltage-gated inwardly rectifying potassium channel KCNH2 (Homo sapiens) (Q12809 whole entry, looked up): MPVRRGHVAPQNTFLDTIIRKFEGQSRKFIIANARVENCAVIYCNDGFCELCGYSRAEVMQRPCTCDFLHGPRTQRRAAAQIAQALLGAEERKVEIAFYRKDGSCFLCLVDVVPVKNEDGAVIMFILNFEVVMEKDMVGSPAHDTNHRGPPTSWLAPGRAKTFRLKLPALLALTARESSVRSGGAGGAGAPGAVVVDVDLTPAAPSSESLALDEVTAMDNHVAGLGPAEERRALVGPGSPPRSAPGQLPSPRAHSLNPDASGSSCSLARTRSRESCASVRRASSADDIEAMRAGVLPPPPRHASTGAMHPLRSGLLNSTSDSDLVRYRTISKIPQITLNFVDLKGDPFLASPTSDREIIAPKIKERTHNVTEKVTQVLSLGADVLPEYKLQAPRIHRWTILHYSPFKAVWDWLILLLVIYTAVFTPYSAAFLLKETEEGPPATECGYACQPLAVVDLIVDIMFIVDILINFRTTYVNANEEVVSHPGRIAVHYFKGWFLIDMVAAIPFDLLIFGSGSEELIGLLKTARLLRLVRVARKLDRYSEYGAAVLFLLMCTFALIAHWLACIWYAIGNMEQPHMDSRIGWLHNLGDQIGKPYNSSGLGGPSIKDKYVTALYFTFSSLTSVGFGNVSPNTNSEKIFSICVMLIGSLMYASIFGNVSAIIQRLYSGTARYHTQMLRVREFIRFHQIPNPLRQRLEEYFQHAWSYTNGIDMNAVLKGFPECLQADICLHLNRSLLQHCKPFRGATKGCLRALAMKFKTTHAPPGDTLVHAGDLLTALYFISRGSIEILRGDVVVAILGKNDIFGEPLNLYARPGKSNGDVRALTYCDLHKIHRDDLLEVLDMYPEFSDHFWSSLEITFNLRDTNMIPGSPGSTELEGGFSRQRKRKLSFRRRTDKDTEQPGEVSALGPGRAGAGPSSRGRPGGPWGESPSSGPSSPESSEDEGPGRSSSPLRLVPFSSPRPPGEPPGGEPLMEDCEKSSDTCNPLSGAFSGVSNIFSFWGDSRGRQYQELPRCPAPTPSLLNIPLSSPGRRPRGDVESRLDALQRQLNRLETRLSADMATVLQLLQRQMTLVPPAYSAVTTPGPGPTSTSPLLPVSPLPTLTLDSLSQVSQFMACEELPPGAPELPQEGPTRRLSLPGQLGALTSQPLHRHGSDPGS
Sequence of Vitamin D3 receptor (Homo sapiens) (P11473 whole entry, looked up): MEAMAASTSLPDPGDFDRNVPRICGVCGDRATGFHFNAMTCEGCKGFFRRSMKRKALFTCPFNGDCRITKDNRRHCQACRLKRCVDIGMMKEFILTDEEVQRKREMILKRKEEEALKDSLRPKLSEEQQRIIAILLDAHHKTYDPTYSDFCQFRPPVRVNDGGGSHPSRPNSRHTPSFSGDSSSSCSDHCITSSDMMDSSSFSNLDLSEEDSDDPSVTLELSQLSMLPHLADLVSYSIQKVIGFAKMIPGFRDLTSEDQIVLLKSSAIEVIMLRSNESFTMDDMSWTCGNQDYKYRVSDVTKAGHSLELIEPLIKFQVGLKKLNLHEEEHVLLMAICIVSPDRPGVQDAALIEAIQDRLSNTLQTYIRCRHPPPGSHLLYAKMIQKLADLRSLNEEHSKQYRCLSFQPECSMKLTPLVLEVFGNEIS
Sequence of Peroxisome proliferator-activated receptor delta (Homo sapiens) (Q03181 whole entry, looked up): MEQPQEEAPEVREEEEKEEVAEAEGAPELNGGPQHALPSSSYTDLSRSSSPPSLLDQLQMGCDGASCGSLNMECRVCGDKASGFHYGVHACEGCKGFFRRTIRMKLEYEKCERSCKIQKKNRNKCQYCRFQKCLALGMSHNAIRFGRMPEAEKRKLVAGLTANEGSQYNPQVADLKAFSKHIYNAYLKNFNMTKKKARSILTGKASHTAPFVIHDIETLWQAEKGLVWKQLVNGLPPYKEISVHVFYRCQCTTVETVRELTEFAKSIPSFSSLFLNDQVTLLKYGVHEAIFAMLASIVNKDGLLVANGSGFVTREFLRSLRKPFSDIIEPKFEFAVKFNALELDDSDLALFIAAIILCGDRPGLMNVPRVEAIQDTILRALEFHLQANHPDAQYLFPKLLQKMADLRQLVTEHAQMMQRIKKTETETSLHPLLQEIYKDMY

Turning to `CCN1CCCC(OC(=O)C(c2ccccc2)c2ccccc2)C1` (stereo unspecified), in test [1], the Potency was 7.94 µM (active).
As to `C#C[C@]1(O)CC[C@H]2[C@@H]3CCC4=Cc5oncc5C[C@]4(C)[C@H]3CC[C@@]21C`, the result in test [2], in [3] and in test [5] was inactive. Further, the results for the max response in [4], in test [6] and in [7] were 27%, 10.7% and -13.1% (inactive), respectively. Besides, the Potency result in test [8], in [9] and in test [10] was “inactive” each time.
Turning to `CC(C(=O)O)c1cccc(Oc2ccccc2)c1` (stereo unspecified), the Potency entry in [1] was “inactive”.
As for `CCCN(CCc1cccs1)[C@H]1CCc2c(O)cccc2C1`, in test [1], the Potency is 1 µM (active).
As to `COc1ccc(C(Cl)=C(c2ccc(OC)cc2)c2ccc(OC)cc2)cc1`, the max response in test [11] is 23%; in [4], -9.29%; in test [6], -0.236%; in test [7], -16% (inactive). For the same compound, the compound was called inactive in test [12], in [3], in test [5] and in [14]. For the same compound, the Potency entry in [13], in [1], in [8], in test [9] and in [16] was “inactive” each time. Also, in test [15], the activity change % (negative = inhibition) was -9.92% (inactive).
With `CC1(C)OC[C@@H]2O[C@@]3(C(=O)O)OC(C)(C)O[C@H]3[C@@H]2O1`, the call in [2], in test [3], in test [5] and in test [14] was inactive. Moreover, the Potency entry in test [13] is “inactive”. For the same compound, the max response in [4] is 0.747%; in test [6], -2.62%; in test [7] it was 1.08% (inactive). Moreover, the activity change % (negative = inhibition) in test [15] is -3.12% (inactive).
As to `NCCNc1cccc2ccccc12`, the max response in [11] was 22%; in test [4], 15.9%; in [6], 2.26% and -22%; in test [7], -21.1% (inactive). For the same compound, the result in test [12], in [2], in test [3], in [5] and in [14] was inactive. For the same compound, the Potency result in test [13] is “inactive and 31.6 µM (active)”; in [7], 44.7 µM (active). For the same compound, in test [15], the activity change % (negative = inhibition) was -5.49% (inactive). For the same compound, the Potency entry in test [1], in test [8] and in [10] was “inactive” throughout.
In the case of `CCCCCCCCCCCCCCCC(=O)O`, the compound was called inactive in test [2], in test [3], in test [5] and in [14]. Moreover, the Potency entry in test [13], in test [1], in test [8], in test [9] and in [10] was “inactive” in each case. Besides, the max response was -15.5% in test [4], -11.4% in [6] and 0.179% (inactive) in test [7]. For the same compound, in test [15], the activity change % (negative = inhibition) is 13.6% (inactive).
On to `Oc1ccc(Cl)cc1Cc1cc(Cl)ccc1O`, for which the Potency result in test [13], in test [8], in [9], in test [16] and in test [10] was “inactive” in each case. The call in test [3], in test [5] and in [14] was inactive. Further, the max response in test [4] was -27.5% and -0.357%. The Potency in [1] is 28.2 µM (active).
`O=C(O)c1ccc(S(=O)(=O)N(Cl)Cl)cc1`: the result in test [2], in test [3], in test [5] and in [14] was inactive. Further, the max response in [4] is -8.23%; in test [6], -4.72%; in test [7] it was 3.99% (inactive). Besides, in test [15], the activity change % (negative = inhibition) was 9.05% (inactive). In addition, the Potency result in [1], in test [8], in test [9] and in [16] was “inactive” each time.
As for `O=C(N/N=C/c1ccc([N+](=O)[O-])o1)c1ccc(O)cc1`, in test [1], the Potency entry was “inactive”.
